The source made the active and inactive calls. Where a call stands in place of a potency, no number is given. Unless noted, the call rests on the fitted dose curve; in most records, active means well fitted curve in the direction sought with a large enough effect in the repeat runs; inconclusive means weak or mixed curves; inactive means no such curve, though single readings can be large; an effect the other way counts as inactive or inconclusive.
Assays:
[1] = qHTS assay for small molecules that induce genotoxicity in human embryonic kidney cells expressing luciferase-tagged ATAD5 (AID 651632); further: nearly all actives have a fitted effect of over 15% in size
Procedure, shortened: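 ATAD5-luc HEK293T, 2,000 cells/well; cpd or DMSO pin-transferred; 16 hr, 37C/5% CO2; Amplite 30 min RT; luminescence.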

[2] = qHTS assay for small molecules that induce genotoxicity in human embryonic kidney cells expressing luciferase-tagged ATAD5 - cell viability (AID 651634; calls by dose curve; further: nearly all actives have a fitted effect of over 25% in size)
Procedure, shortened: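 Fluorescence from CellTiter-Fluor, reporting protease activity within live cells, served as the viability read-out. HEK293T cells carrying luciferase-tagged ATAD5 had been treated with compound for 15.5 hr at 37C.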

[3] = qHTS assay for small molecule disruptors of the mitochondrial membrane potential - cell viability (AID 720634; calls by dose curve;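 further: human HepG2 liver cancer cells; series mostly up to about 83 µM; nearly all actives have a fitted effect of over 20% in size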)
Procedure, shortened: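 Cells: HepG2, 2,000/well, attached overnight. Compound 1 hr, 37 C/5% CO2. +m-MPI dye, +CellTiter-Glo 30 min RT. Readout: luminescence (ATP).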

[4] = qHTS assay for small molecule disruptors of the mitochondrial membrane potential (AID 720635); further: potency means the concentration at half of the fitted maximal effect
Procedure, shortened: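 HepG2 cells exposed to compound 1 hr at 37C, then Mito-MPS dye 30 min. Ratio read of aggregate (540/590 nm) versus monomer (490/535 nm) fluorescence.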

[5] = qHTS assay to test for compound auto fluorescence at 590 nm (red) in HepG2 cells (AID 720674)
Procedure, shortened: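 Seeding: 2,000 HepG2 cells/well, MEM/10% FBS, overnight 37 C. Dosing: compound vs DMSO. Incubation: 1 hr, 37 C, 5% CO2. Read: fluorescence 540 ex/590 em, Rose Bengal sodium as red reference.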

[6] = qHTS assay to test for compound auto fluorescence at 535 nm (green) in HepG2 cells (AID 720675)
[7] = qHTS assay to test for compound auto fluorescence at 460 nm (blue) in HEK293 cells (AID 720678)
Procedure, shortened: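 Blue-channel (Ex/Em 405/460 nm) intensity measured in HEK293 cultures after overnight compound exposure at 37C; signal expressed relative to triamterene. Cells plated 2,000 per well in 10% dialyzed FBS medium and allowed 4-5 hr to attach.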

[8] = qHTS assay to test for compound auto fluorescence at 590 nm (red) in HEK293 cells (AID 720679)
Procedure, shortened: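 Red-channel autofluorescence (Ex/Em 540/590 nm; Rose Bengal sodium reference) was measured after overnight 37C, 5% CO2 exposure of attached HEK293 cells, 2,000 per well in medium with 10% dialyzed FBS.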

[9] = qHTS assay to test for compound auto fluorescence at 535 nm (green) in HEK293 cells (AID 720680)
[10] = qHTS assay to test for compound auto fluorescence at 460 nm (blue) in HEK293 cell free culture (AID 720681)
Procedure, shortened: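 Compounds were added to cell-free DMEM with 10% FBS and fluorescence read directly. The blue channel used 405 nm excitation and 460 nm emission, with triamterene as the reference fluorophore.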

[11] = qHTS assay to test for compound auto fluorescence at 535 nm (green) in HEK293 cell free culture (AID 720682)
Procedure, shortened: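 Read-out: 485/535 nm fluorescence intensity, calibrated against fluorescein. Medium only (DMEM + 10% FBS, no cells); test compound or DMSO vehicle added by pintool before plate reading.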

[12] = qHTS assay to test for compound auto fluorescence at 590 nm (red) in HEK293 cell free culture (AID 720683)
Procedure, shortened: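 Cell-free wells of DMEM with 10% FBS received compound, and intrinsic fluorescence was read at excitation/emission 540/590 nm. Values expressed as equivalence to Rose Bengal sodium.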

[13] = qHTS assay to test for compound auto fluorescence at 590 nm (red) in HepG2 cell free culture (AID 720684)
Procedure, shortened: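 Compounds are added to culture medium (MEM, 10% FBS) lacking cells, then fluorescence is read at excitation 540 nm, emission 590 nm, with Rose Bengal sodium as the equivalency standard.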

[14] = qHTS assay to test for compound auto fluorescence at 460 nm (blue) in HepG2 cell free culture (AID 720685)
Procedure, shortened: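 Compound (23 nL) or DMSO pinned into cell-free MEM with 10% FBS; blue fluorescence read at 405/460 nm excitation/emission, expressed as auto-fluorescence equivalency to triamterene.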

[15] = qHTS assay to test for compound auto fluorescence at 535 nm (green) in HepG2 cell free culture (AID 720686)
[16] = qHTS assay to test for compound auto fluorescence at 460 nm (blue) in HepG2 cells (AID 720687)
Procedure, shortened: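 HepG2 cells in MEM with 10% FBS, attached overnight at 37 C, were exposed to compound or DMSO for 1 hr at 37 C, 5% CO2. Blue fluorescence was read at 405/460 nm, with triamterene as reference fluorophore.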

[17] = biological target: Glucocorticoid receptor (Homo sapiens) (UniProt P04150); assay: qHTS assay to identify small molecule agonists of the glucocorticoid receptor (GR) signaling pathway (AID 720691; active means well fitted activation curve with a large enough effect in the signal ratio in the repeat runs, not every such curve was filed as active; inconclusive means weak or mixed curves, or effect the other way; inactive means no such curve, though single readings can be large or run the other way; the % refers to the signal ratio)
Glucocorticoid receptor (Homo sapiens), sequence (P04150 whole entry, looked up): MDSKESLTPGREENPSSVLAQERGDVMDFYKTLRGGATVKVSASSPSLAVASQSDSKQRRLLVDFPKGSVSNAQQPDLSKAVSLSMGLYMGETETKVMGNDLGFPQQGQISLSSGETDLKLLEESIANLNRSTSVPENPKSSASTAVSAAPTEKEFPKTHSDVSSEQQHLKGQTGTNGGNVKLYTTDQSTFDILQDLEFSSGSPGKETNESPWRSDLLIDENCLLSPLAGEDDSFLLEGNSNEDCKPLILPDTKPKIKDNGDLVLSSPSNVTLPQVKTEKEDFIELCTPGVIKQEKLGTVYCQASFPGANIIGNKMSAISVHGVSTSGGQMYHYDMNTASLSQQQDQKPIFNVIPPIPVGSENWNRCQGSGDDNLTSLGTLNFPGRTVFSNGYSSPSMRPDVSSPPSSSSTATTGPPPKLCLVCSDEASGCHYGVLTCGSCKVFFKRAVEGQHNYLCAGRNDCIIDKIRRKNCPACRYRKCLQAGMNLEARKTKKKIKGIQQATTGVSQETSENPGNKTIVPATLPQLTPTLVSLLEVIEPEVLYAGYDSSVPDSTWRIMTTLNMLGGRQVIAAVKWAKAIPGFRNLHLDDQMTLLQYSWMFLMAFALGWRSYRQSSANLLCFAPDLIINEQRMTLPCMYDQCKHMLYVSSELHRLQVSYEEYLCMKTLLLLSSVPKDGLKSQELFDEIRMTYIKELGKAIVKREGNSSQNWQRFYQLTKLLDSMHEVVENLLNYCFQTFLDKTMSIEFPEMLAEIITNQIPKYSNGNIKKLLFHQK
Procedure, shortened: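 Fluorescence intensity from LiveBLAzer B/G FRET substrate (2 h, room temperature) reports beta-lactamase expression driven by the glucocorticoid response element in GR-bla HeLa cells after 18 h compound exposure at 37 C.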

[18] = qHTS assay to identify small molecule antagonists of the glucocorticoid receptor (GR) signaling pathway - cell viability counter screen (AID 720693); further: nearly all actives have a fitted effect of over 55% in size; further: potency means the concentration at half of the fitted maximal effect
[19] = qHTS assay to identify small molecule antagonists of the androgen receptor (AR) signaling pathway - cell viability counter screen (AID 743033; further: nearly all actives have a fitted effect of over 45% in size)
[20] = qHTS assay to identify small molecule antagonists of the androgen receptor (AR) signaling pathway using the MDA cell line - cell viability counter screen (AID 743041; further: nearly all actives have a fitted effect of over 45% in size)
Procedure, shortened: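 Same-well cytotoxicity was assessed by CellTiter-Fluor in MDA-kb2 AR-luc cells after 16 h of compound treatment under R1881 agonism.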

[21] = qHTS assay to identify small molecule antagonists of the thyroid receptor (TR) signaling pathway - cell viability counter screen (AID 743064); further: nearly all actives have a fitted effect of over 50% in size; further: potency means the concentration at half of the fitted maximal effect
Procedure, shortened: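 GH3.TRE-Luc rat pituitary cells carrying a TRE-luciferase reporter were treated with compound plus 1 nM T3 (final) for 23.5 h at 37 °C. Viability was then read in the same wells by CellTiter-Fluor fluorescence after a further 30 min.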

[22] = qHTS assay to identify small molecule antagonists of the thyroid receptor (TR) signaling pathway (AID 743065); further: nearly all actives have a fitted effect of over 55% in size; further: potency means the concentration at half of the fitted maximal effect
Procedure, shortened: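 GH3.TRE-Luc rat pituitary cells (two TREs driving luciferase) were dosed with compound, then stimulated with 1 nM T3 (final) for 23.5 h at 37 C. ONE-Glo luminescence was the read-out, with CellTiter-Fluor fluorescence as the cytotoxicity counter-screen.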

[23] = system: thyroid hormone receptor (rat, GH3 cells); assay: qHTS assay to identify small molecule agonists of the thyroid receptor (TR) signaling pathway (AID 743066; calls by dose curve)
[24] = qHTS assay to identify small molecule antagonists of the estrogen receptor alpha (ER-alpha) signaling pathway using the BG1 cell line - cell viability counter screen (AID 743081);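 further: compound given together with 17beta-estradiol as the ER stimulus; nearly all actives have a fitted effect of over 45% in size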; further: potency means the concentration at half of the fitted maximal effect
Aromatase (Homo sapiens) = Aromatase (Homo sapiens) (UniProt P11511); assay: qHTS assay to identify aromatase inhibitors (AID 743083); further: series mostly up to about 70 µM; nearly all actives have a fitted effect of over 55% in size
Aromatase (Homo sapiens), sequence (P11511 whole entry, looked up): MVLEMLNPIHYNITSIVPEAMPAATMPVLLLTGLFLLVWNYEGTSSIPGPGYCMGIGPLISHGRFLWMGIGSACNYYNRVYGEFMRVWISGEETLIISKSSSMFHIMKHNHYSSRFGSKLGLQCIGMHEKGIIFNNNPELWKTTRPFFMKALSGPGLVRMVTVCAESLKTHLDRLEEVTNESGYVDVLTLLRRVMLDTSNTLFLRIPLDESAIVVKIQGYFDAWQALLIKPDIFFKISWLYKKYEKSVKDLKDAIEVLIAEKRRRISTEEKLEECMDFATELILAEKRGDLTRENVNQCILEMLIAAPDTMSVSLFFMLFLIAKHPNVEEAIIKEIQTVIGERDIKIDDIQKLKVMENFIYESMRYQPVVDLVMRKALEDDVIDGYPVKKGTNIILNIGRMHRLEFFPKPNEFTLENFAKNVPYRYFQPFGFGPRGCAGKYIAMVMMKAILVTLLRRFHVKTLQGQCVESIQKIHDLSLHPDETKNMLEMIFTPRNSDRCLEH

[25] = qHTS assay to identify aromatase inhibitors - cell viability counter screen (AID 743084);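 further: cells stimulated with testosterone during compound exposure; nearly all actives have a fitted effect of over 55% in size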
[26] = qHTS assay to identify small molecule that activate the aryl hydrocarbon receptor (AhR) signaling pathway - cell viability counter screen (AID 743086);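 further: HepG2 liver cells carrying the AhR DRE luciferase reporter; series mostly up to about 70 µM; nearly all actives have a fitted effect of over 45% in size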
Procedure, shortened: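 HepG2-AhR-luc (HG2L7.5c1) cells, 4000/well, treated 24 h at 37 C with compound; viability measured as CellTiter-Fluor fluorescence after 30 min in the same wells as the luciferase read.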

[27] = biological target: Peroxisome proliferator-activated receptor gamma (Homo sapiens) (UniProt P37231); assay: qHTS assay to identify small molecule agonists of the peroxisome proliferator-activated receptor gamma (PPARg) signaling pathway (AID 743094; active means well fitted activation curve with a large enough effect in the signal ratio in the repeat runs, not every such curve was filed as active; inconclusive means weak or mixed curves, or effect the other way; inactive means no such curve, though single readings can be large or run the other way; the % refers to the signal ratio)
Peroxisome proliferator-activated receptor gamma (Homo sapiens), sequence (P37231 whole entry, looked up): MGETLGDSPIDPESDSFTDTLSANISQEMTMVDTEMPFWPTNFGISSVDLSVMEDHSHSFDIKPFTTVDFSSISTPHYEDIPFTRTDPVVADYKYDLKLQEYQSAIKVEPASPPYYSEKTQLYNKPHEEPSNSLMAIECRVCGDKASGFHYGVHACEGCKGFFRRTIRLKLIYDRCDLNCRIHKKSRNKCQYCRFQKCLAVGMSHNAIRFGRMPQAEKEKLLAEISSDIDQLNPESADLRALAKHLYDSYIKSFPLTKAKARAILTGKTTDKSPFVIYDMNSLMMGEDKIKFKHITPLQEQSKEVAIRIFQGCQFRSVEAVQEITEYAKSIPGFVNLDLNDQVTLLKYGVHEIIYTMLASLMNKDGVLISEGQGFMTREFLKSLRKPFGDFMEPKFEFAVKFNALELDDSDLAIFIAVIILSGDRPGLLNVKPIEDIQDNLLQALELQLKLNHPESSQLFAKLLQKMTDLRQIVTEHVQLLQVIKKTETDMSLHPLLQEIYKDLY
Procedure, shortened: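 Beta-lactamase FRET fluorescence was the read-out after a 1 h room-temperature substrate step, following 17 h compound treatment at 37C of HEK293H cells expressing a UAS-driven bla reporter responsive to PPARg.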

[28] = biological target: Acetylcholinesterase (Homo sapiens) (UniProt P22303); assay: Acetylcholinesterase (AChE) small molecule antagonists: enzyme-based qHTS assay with human liver microsomes (AID 1347399; calls by dose curve; further: nearly all actives have a fitted effect of over 60% in size); details: Potency: qHTS inhibition; outcome: qHTS inhibition
Acetylcholinesterase (Homo sapiens), sequence (P22303 whole entry, looked up): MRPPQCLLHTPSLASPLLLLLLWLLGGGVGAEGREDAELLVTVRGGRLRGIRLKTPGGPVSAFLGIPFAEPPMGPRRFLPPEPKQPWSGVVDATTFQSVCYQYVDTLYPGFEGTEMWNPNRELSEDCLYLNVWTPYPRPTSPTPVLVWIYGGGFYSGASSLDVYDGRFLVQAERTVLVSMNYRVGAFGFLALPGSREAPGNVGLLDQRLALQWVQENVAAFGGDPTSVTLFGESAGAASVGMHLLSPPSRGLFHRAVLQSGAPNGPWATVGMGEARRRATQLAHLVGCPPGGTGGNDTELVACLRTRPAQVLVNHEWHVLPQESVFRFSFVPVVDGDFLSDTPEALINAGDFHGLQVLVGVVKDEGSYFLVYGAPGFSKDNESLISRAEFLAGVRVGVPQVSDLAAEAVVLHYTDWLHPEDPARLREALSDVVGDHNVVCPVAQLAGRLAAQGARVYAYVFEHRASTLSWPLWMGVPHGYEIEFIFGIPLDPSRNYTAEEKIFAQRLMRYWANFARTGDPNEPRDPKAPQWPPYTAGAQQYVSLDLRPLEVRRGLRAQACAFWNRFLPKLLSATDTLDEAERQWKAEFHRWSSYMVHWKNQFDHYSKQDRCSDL
Procedure, shortened: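 Recombinant human AChE (50 mU/mL in the enzyme mix) and human liver microsomes (0.25 mg/mL final) were preincubated with compound and NADPH (0.25 mg/mL final) for 30 min at 37 C. Acetylthiocholine/DTNB was then added; thiocholine was read colorimetrically after 10 min at room temperature.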

[29] = qHTS assay for small molecule agonists of the p53 signaling pathway (AID 651631; calls by dose curve; further: nearly all actives have a fitted effect of over 15% in size)
Procedure, shortened: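 HCT-116 cells carrying a stable p53 response element–beta-lactamase reporter were plated, rested 5 h at 37 °C, then exposed to compound in DMSO for 16 h at 37 °C; reporter activity was read as FRET substrate fluorescence after 2 h at room temperature.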

[30] = qHTS assay for identifying genotoxic compounds that show differential cytotoxicity against isogenic chicken DT40 cell lines with known DNA damage response pathways - Rev3 mutant cell line (AID 743014)
[31] = qHTS assay for identifying genotoxic compounds that show differential cytotoxicity against isogenic chicken DT40 cell lines with known DNA damage response pathways - Rad54/Ku70 mutant cell line (AID 743015); further: potency means the concentration at half of the fitted maximal effect; nearly all actives have a fitted effect of over 60% in size
[32] = biological target: Estrogen receptor (Homo sapiens) (UniProt P03372); assay: qHTS assay to identify small molecule antagonists of the estrogen receptor alpha (ER-alpha) signaling pathway (AID 743069; active means well fitted curve in the direction sought with a large enough effect in the signal ratio in the repeat runs, not every such curve was filed as active; inconclusive means weak or mixed curves, or effect the other way; inactive means no such curve, though single readings can be large or run the other way; the % refers to the signal ratio)
Estrogen receptor (Homo sapiens), sequence (P03372 whole entry, looked up): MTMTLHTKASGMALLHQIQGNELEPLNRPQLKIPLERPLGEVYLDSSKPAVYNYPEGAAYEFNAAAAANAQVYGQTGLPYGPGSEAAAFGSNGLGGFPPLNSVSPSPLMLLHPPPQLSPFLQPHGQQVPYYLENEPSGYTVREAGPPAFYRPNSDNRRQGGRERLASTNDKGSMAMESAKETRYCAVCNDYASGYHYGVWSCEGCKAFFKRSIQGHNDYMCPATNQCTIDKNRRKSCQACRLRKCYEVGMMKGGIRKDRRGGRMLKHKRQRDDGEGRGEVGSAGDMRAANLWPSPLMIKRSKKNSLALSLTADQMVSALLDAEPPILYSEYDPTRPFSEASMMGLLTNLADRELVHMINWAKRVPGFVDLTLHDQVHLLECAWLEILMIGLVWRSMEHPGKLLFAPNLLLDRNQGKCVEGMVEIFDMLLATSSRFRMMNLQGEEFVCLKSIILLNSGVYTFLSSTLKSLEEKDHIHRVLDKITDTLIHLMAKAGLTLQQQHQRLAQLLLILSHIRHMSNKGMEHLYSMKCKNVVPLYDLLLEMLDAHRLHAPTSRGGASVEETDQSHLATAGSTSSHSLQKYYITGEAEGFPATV
Procedure, shortened: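 Reporter cells (ER-alpha-bla, HEK293 background) are conditioned overnight in stripped-serum medium (2% charcoal-stripped FBS). Compound and 17beta-estradiol exposure runs 18 hr at 37C, 5% CO2.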

[33] = qHTS assay to identify small molecule antagonists of the estrogen receptor alpha (ER-alpha) signaling pathway - cell viability counter screen (AID 743074; calls by dose curve; further: potency means the concentration at half of the fitted maximal effect)
[34] = biological target: Estrogen receptor (Homo sapiens) (UniProt P03372); assay: qHTS assay to identify small molecule agonists of the estrogen receptor alpha (ER-alpha) signaling pathway (AID 743075; calls by dose curve;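 further: HEK293 GripTite cells with ER-alpha and UAS-driven beta-lactamase reporter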; further: potency means the concentration at half of the fitted maximal effect)
[35] = biological target: Estrogen receptor (Homo sapiens) (UniProt P03372); assay: qHTS assay to identify small molecule agonists of the estrogen receptor alpha (ER-alpha) signaling pathway using the BG1 cell line (AID 743079); further: nearly all actives have a fitted effect of over 20% in size; further: potency means the concentration at half of the fitted maximal effect
[36] = qHTS assay to identify small molecule antagonists of the estrogen receptor alpha (ER-alpha) signaling pathway using the BG1 cell line (AID 743080; calls by dose curve;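 further: BG1 cells stimulated with 17beta-estradiol alongside compound; series mostly up to about 70 µM; nearly all actives have a fitted effect of over 25% in size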)
Procedure, shortened: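 Luciferase inhibition measured with ONE-Glo after 30 min at RT in BG1Luc4E2 cells given test compounds and 17beta-estradiol for 21.5 h at 37 C; CellTiter-Fluor viability read in the same wells beforehand.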

[37] = biological target: Aryl hydrocarbon receptor (Homo sapiens) (UniProt P35869); assay: qHTS assay to identify small molecule that activate the aryl hydrocarbon receptor (AhR) signaling pathway (AID 743085);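 further: HG2L7.5c1 human HepG2 liver cells with stably integrated DRE-driven firefly reporter; series mostly up to about 70 µM; nearly all actives have a fitted effect of over 15% in size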
Aryl hydrocarbon receptor (Homo sapiens), sequence (P35869 whole entry, looked up): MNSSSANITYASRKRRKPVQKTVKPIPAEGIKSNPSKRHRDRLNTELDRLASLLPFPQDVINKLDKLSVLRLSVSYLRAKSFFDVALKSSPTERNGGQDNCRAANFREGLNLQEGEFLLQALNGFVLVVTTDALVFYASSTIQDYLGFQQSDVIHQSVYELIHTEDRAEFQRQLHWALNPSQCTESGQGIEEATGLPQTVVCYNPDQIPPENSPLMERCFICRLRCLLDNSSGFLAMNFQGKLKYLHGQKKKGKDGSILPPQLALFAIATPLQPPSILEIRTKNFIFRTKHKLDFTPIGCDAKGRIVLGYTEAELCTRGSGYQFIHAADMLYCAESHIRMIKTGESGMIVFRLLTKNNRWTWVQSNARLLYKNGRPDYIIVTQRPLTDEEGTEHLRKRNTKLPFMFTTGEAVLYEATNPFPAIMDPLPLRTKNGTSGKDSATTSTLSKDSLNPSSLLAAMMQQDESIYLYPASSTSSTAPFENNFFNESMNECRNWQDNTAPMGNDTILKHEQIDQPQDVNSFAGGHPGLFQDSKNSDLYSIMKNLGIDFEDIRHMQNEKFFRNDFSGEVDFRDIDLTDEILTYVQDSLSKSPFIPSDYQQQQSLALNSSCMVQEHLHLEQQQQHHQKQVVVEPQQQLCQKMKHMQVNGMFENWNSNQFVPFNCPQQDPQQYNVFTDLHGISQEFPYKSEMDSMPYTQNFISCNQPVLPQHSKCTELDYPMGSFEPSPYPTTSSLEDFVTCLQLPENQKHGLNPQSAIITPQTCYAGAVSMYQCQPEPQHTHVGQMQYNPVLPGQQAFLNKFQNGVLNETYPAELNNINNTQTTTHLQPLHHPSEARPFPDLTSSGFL
Procedure, shortened: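 HepG2 cells (HG2L7.5c1) stably carrying a firefly luciferase reporter driven by 20 dioxin responsive elements were exposed to compound for 24 h at 37C after a 5 h settling period; luminescence rise (ONE-Glo) indicated activation.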

## CN1CCN=C(c2ccccc2)c2cc(Cl)ccc21
[1]
  outcome: inactive
[2]
  Potency: inactive
[3]
  outcome: inactive
[4]
  Potency: inactive
[5]
  outcome: inactive
[6]
  outcome: inactive
[7]
  outcome: inactive
[8]
  outcome: inactive
[9]
  outcome: inactive
[10]
  outcome: inactive
[11]
  outcome: inactive
[12]
  outcome: inactive
[13]
  outcome: inactive
[14]
  outcome: inactive
[15]
  outcome: inactive
[16]
  outcome: inactive
[17]
  outcome: inactive
[18]
  Potency: inactive
[19]
  Potency: inactive
[20]
  outcome: inactive
[21]
  Potency: inactive
[22]
  Potency: inactive
[23]
  outcome: inactive
[24]
  Potency: inactive
Aromatase (Homo sapiens)
  Potency: inactive
[25]
  outcome: inactive
[26]
  Potency: inactive
[27]
  outcome: inactive

## COc1cc(C(=O)NCc2ccc(OCCN(C)C)cc2)cc(OC)c1OC
[28]
  Potency: inactive

## COc1cc(C[C@H](C)N)c(OC)cc1Br
[29]
  Potency: inactive
[1]
  outcome: inactive
[2]
  Potency: inactive
[3]
  outcome: inactive
[5]
  outcome: inactive
[6]
  outcome: inactive
[7]
  outcome: inactive
[8]
  outcome: inactive
[9]
  outcome: inactive
[10]
  outcome: inactive
[11]
  outcome: inactive
[12]
  outcome: inactive
[13]
  outcome: inactive
[14]
  outcome: inactive
[15]
  outcome: inactive
[16]
  outcome: inactive
[18]
  Potency: inactive
[30]
  Potency: 62.7 µM (active)
[31]
  Potency: 70.4 µM (active)
[19]
  Potency: inactive
[21]
  Potency: 70.4 µM (active)
[22]
  Potency: 31.4 µM (active)
[23]
  outcome: inactive
[32]
  outcome: inactive
[33]
  Potency: inactive
[34]
  Potency: inactive
[35]
  Potency: inactive
[36]
  outcome: inactive
[24]
  Potency: 15.8 µM (active)
Aromatase (Homo sapiens)
  Potency: inactive
[25]
  outcome: inactive
[37]
  outcome: inactive
[26]
  Potency: inactive

## C#C[C@]1(OC(=O)CCCCCC)CC[C@H]2[C@@H]3CCC4=CC(=O)CC[C@@H]4[C@H]3CC[C@@]21C
[1]
  outcome: inactive
[2]
  Potency: inactive
[3]
  outcome: inactive
[4]
  Potency: 8.41 µM (active)
[5]
  outcome: inactive
[6]
  outcome: inactive
[7]
  outcome: inactive
[8]
  outcome: inactive
[9]
  outcome: inactive
[10]
  outcome: inactive
[11]
  outcome: inactive
[12]
  outcome: inactive
[13]
  outcome: inactive
[14]
  outcome: inactive
[15]
  outcome: inactive
[16]
  outcome: inactive
[18]
  Potency: 21.3 µM (active)
[30]
  Potency: 5.96 µM (active)
[31]
  Potency: 5.96 µM (active)
[19]
  Potency: inactive
[20]
  outcome: inactive
[21]
  Potency: 11.9 µM (active)
[22]
  Potency: 11.9 µM (active)
[33]
  Potency: 19 µM (active)
[34]
  Potency: 0.338 µM [inconclusive] (active)
[35]
  Potency: 0.596 µM (active)
[24]
  Potency: inactive
Aromatase (Homo sapiens)
  Potency: inactive
[25]
  outcome: inactive
[37]
  outcome: inactive

— PubChem BioAssay (Tox21)
